# GAA glycogen mod – alters human alpha-glucosidase cleavage of glycogen | P10253 | recombinant GAA, glycogen substrate, Amplex Red glucose oxidase fluorescence | Potency, µM (top dose mostly 76.4 µM), for inactives: at the highest dose activity change, negative = inhibition, usual class: inhibitors | actives 0.38% (n = 300,000) | AID 2100;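 note: potency is the fitted concentration of half-maximal effect; 0% = full enzyme reaction and -100% = no-enzyme basal signal; the screen sought inhibitors and activators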
#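 qHTS, 1536-well; enzyme 4 nM final; cpd up to 77 uM; substrate bovine liver glycogen 30 ug; 50 mM citrate/phosphate pH 5.0, 0.01% Tween-20; 37 C, 40 min; Amplex Red detection 45 min RT; Hill fit → AC50.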
# GAA inh – alpha-glucosidase (human) inhibition; P10253; purified human GAA, 4-MU-alpha-glucoside fluorescence; Potency, µM (series often up to 76.9 µM), without a hit: at the top dose activity change, negative = inhibition, hits mostly inhibitors; actives 0.005% (n = 200,000); AID 1466;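 note: potency is the fitted concentration of half-maximal effect; plate controls were uninhibited enzyme wells for no effect and no-enzyme background for full effect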
#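 Read-out is 4-methylumbelliferone fluorescence (Ex 365/Em 440 nm) after NaOH/glycine stop at pH 10. Enzyme 4 nM, substrate 400 uM, pH 5.0 citrate buffer, 20 min room temperature; AC50 from Hill-equation concentration-response.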
# GLA spleen mod – inhibitors or activators of human alpha-galactosidase in spleen homogenate; P06280; Potency, µM (series often up to 80 µM), for inactives: at the top dose activity change, negative = inhibition, most hits filed as inhibitors; actives 0.008% (n = 240,000); human spleen homogenate, 4MU-alpha-Gal fluorescence, 40 min;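 note: potency is the fitted concentration of half-maximal effect; 0% = enzyme with vehicle and -100% = no enzyme basal signal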
#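 Spleen homogenate 1 ug + cpd (titration) + 4-MU-alpha-D-galactopyranoside 1 mM; 37C 40 min; 50 mM citrate/phosphate pH 5.0, 0.01% Tween-20; stop pH 10; fluorescence 365/440; AC50 via Hill.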
# N370S GC – N370S glucocerebrosidase modulation, Gaucher chaperone candidate; P04062; N370S GC spleen homogenate, 4MU-glucoside fluorescence; Potency, µM (series often up to 59.4 µM), inactives show at the highest dose activity change, negative = inhibition, actives largely listed as inhibitors; actives 0.092% (n = 330,000); AID 2101;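 note: potency is the fitted concentration of half-maximal effect; 0% = full enzyme activity and -100% = no enzyme basal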
# aGlu spleen mod – lysosomal alpha-glucosidase (human) modulation; P10253; human spleen homogenate, 4-MU-alpha-glucoside fluorescence; Potency, µM (doses to about 79.9 µM), without a hit: at the highest dose activity change, negative = inhibition, actives largely listed as inhibitors; actives 0.006% (n = 240,000); AID 2112;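 note: potency is the fitted concentration of half-maximal effect; 0% = enzyme with vehicle and -100% = no enzyme basal signal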
#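 Human spleen homogenate (1 ug) with 4-methylumbelliferyl-alpha-D-glucopyranoside (1 mM final) in 50 mM citrate/phosphate pH 5.0, 0.01% Tween-20; 40 min at 37 C. Stopped at pH 10; 4-MU fluorescence Ex 365/Em 440 nm; AC50 by Hill fit.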
# GLA inh pH 4.5 – alpha-galactosidase A (human) inhibition, pH 4.5 | 230,000 tested, under 10 active | purified enzyme, 4-MU-alpha-Gal fluorescence, pH 4.5 | AID 1467 | activity change, negative = inhibition, % at 105 µM | P06280;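 note: 0% = full activity with enzyme and -100% = basal without enzyme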
# Target sequence (P06280 whole entry, looked up): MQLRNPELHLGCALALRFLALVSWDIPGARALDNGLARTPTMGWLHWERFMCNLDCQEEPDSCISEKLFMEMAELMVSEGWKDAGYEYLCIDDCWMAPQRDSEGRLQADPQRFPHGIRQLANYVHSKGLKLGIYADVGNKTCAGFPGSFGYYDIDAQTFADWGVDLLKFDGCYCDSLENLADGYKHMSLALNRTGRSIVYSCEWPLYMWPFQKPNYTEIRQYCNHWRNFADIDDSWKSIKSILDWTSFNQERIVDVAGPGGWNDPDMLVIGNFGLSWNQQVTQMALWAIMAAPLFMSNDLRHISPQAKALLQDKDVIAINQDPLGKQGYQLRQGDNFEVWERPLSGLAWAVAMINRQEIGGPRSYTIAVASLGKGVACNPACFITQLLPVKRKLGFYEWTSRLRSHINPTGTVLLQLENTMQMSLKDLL
# * = called active by the depositor; ? = inconclusive; nt = no result shown; [ ] = dose if it differs, or a comment. Compounds with a hit are over-represented: about 0.43% of the library has one in this group of screens. Calls come from the whole dose curve; as a rule, active = well fitted curve in the direction sought with a large enough effect; inconclusive = small, poorly fitted or top-dose-only effect, or another doubt; inactive = no such curve, though single readings can be large; an effect the other way counts as inactive or inconclusive.
SMILES,GAA glycogen mod,GAA inh,GLA spleen mod,N370S GC,aGlu spleen mod,GLA inh pH 4.5
Cc1[nH][nH]c(=O)c1C(c1ccc(-c2ccc(Cl)c(Cl)c2)o1)c1c(C)[nH][nH]c1=O,32µM*,-4%,-6%,-23%,-11%,-2
CC(C)c1ccc(Nc2c(-c3ccccn3)nc3ccccn23)cc1,5.6µM*,nt,nt,nt,nt,nt
CCN1CCCc2cc(CN(CCN3CCOCC3)C(=S)Nc3ccc(OC)c(OC)c3)ccc21,?,-4%,6%,-20%,0%,0
O=C(NCCCCc1ccccc1)C12CN(Cc3ccccc3)CC1C(c1cccc([N+](=O)[O-])c1)=NO2 (stereo not given),-10%,-2%,-8%,-7%,-8%,-12
O=C1CC(N2CCCCCC2)C(=O)N1c1ccc2c(c1)OCO2 (stereo not given),-1%,-8%,5%,-3%,5%,-2
CC1=C(C(=O)Nc2cccnc2)C(c2ccc(Cl)cc2)n2nc(SCc3ccccc3)nc2N1 (stereo not given),25µM*,nt,nt,nt,nt,nt
CC[C@H](C)[C@H](N)C(=O)N[C@@H](CC(N)=O)C(=O)N1CCC[C@H]1C(=O)N[C@H](C(=O)N[C@@H](Cc1ccc(O)cc1)C(=O)N[C@@H](CCCN=C(N)N)C(=O)N[C@@H](CC(C)C)C(=O)N[C@@H](CCCN=C(N)N)C(=O)N[C@@H](Cc1ccc(O)cc1)C(N)=O)[C@@H](C)CC,nt,nt,4%,-4%,-8%,nt
CCOc1ccc(NC(=O)CNC(=O)c2cn(-c3ccccc3OC)c(=O)c3ccccc23)cc1,-4%,-11%,-2%,13µM*,-6%,-10
Nc1cc(-c2ccccc2)ccc1O,10µM*,-6%,1%,-7%,-2%,1
COc1cc(/C=N/NC(=O)c2nonc2C)ccc1O,?,?,-6%,-3%,-2%,-2
O=C(Nc1ccc(F)cc1)N1CCc2ccccc2C1,3%,4%,-1%,14%,1%,-9
COC(=O)c1cc(NCc2c(F)cccc2Cl)ccc1N1CCOCC1,12µM*,0%,2%,-4%,3%,2
NNC(=O)c1cc(-c2ccccc2)sc1N,5µM*,nt,7%,-7%,1%,3
COc1ccc2ccccc2c1/C=N/Nc1cccc(C(=O)O)c1,?,nt,nt,-7%,nt,nt
COc1ccc(C(=O)NNC2=CC(=O)CC(C)(C)C2)cc1,?,-1%,0%,-5%,-1%,-3
N#Cc1ccc(CN2CCN(CC(=O)NCCc3ccc(Cl)cc3Cl)CC2)cc1,6%,nt,nt,-9%,nt,nt
CC(=O)N1CCC2(CC1)CCN(c1ccc(-c3ccccc3)cc1)CC2,nt,nt,8%,3%,2%,nt
Cc1ccccc1OCCn1cc(/C(N)=N/O)c2ccccc21,32µM*,-8%,-8%,nt,-5%,5
O=C(COc1ccccc1[N+](=O)[O-])N/N=C/c1ccc(O)c([N+](=O)[O-])c1,3%,-3%,2%,15%,-3%,2
Cc1ccccc1OCC(=O)NCC(c1ccc(Cl)cc1)N1CCOCC1 (stereo not given),-6%[76.3 µM],nt,nt,nt,nt,nt
CCOC(=O)c1[nH]nc(-c2cc(CC)c(O)cc2O)c1-c1cscn1,12µM*,-5%,-8%,-7%,7%,1
C[C@@H]1O[C@@H](OC[C@H]2O[C@@H](Oc3c(-c4ccc(O)c(O)c4)oc4cc(O)cc(O)c4c3=O)[C@H](O)[C@@H](O)[C@@H]2O)[C@H](O)[C@H](O)[C@H]1O,3.2µM*,-2%[15.4 µM],-10%,-1%,-4%,-6
CCCCCCC1Cc2cc(OC)c(OC)cc2C(C(C(=O)OCC)C(=O)OCC)O1 (stereo not given),nt,nt,-3%[17.5 µM],11%[12.8 µM],3%[17.4 µM],nt
Cc1ccc(/C=N/c2sc3c(c2C#N)CCC3)s1,28µM*,6%,0%,6%,-3%,-1
CC1(C)CCC[C@@](C)([C@H]2CC[C@]3(C)[C@@H]2[C@H](O)C[C@@H]2[C@@]4(C)CC[C@H](O)C(C)(C)[C@@H]4CC[C@]23C)O1,nt,nt,6%,3%,8%,nt
SMILES,GAA glycogen mod,GAA inh,GLA spleen mod,N370S GC,aGlu spleen mod,GLA inh pH 4.5
CCc1cccc(C)c1Nc1c(-c2cccc(O)c2)nc2sccn12,35µM*,nt,nt,nt,nt,nt
C#CCCCO/N=C1/C[C@@H](O)[C@@H](O)[C@@H]2[C@@H]3C(=O)N(Cc4ccc5c(c4)OCO5)C(=O)[C@H]3CC[C@@H]12,nt,nt,8%[17.5 µM],3%[12.8 µM],4%[17.4 µM],nt
Cc1c(N/C=C/C(=O)c2ccc(Cl)cc2)c(=O)n(-c2ccccc2)n1C,14µM*,-3%,-8%,18%,-11%,-4
COc1ccc(C(=O)N=S2CCN(C(=O)c3ccc(Cl)cc3)CC2)cc1,2%,-2%,-3%,3%,-2%,-2
O=S1(=O)CC/C(=N\Nc2ccccc2)c2ccsc21,25µM*,4%,-9%,-6%,-17%,3
O=C(CCNS(=O)(=O)c1ccc(Br)s1)Nc1ccc(Br)cc1,4%[76.3 µM],nt,nt,nt,nt,nt
Cc1c(N=Cc2ccc(Cl)o2)c(=O)n(-c2ccccc2)n1C,4.5µM*,-9%,5%,1%,2%,-24
O=C(N/N=C/c1ccncc1)c1nc(-c2ccccc2)n2c1CCCCC2,-1%,-6%,5%,10%,1%,-5
COc1ccc(C(C)=O)c2c(O)cccc12,40µM*,0%,7%,-2%,9%,-1
NC(N)=N/N=C/c1ccc(OCc2ccccc2)c(OCc2ccccc2)c1,-9%[76.3 µM],nt,nt,11µM*,nt,nt
CC(=O)N1CCN(c2ccc(NCc3ccc(C)cc3)cc2)CC1,20µM*,-9%,9%,-10%,-3%,3

# High-throughput results as filed in PubChem.
